This note sets out measurements from PubChem BioAssay AID847 (SRMLSC, 2007).

Screen size: about 41,000 compounds; about 190 (0.46%) were called active. The full list was thinned out, with actives kept by preference. A number with no mark means an inactive call.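 The calls were made as follows: active = viability at or below the median of all test compounds minus 3 SD, in both replicates if run twice (cut at about 45% in these data); inconclusive = duplicate replicates that disagree with each other; inactive = viability above that cutoff in every replicate.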

In general, viability refers to a read-out of living cells in per cent, often relative to untreated cells.

A short description of this assay: viability loss of SK-BR-3 cells – cell-based, human, 24 h, primary screen (AID 847).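 Also: 100% = median untreated cell wells and 0% = median positive control drug.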 The conditions noted are these: SK-BR-3 viability, CellTiter-Glo ATP luminescence, at 10 µM, stronger effect = lower value. For orientation: Cellular ATP, detected with luciferase, serves as a proxy for viable cell number.
Take `CCOC(=O)CNC(=O)CSc1nnc(-c2cccc(OC)c2)n1CC`: the viability is 104%.

On to `Cc1ccc(NC(=O)Cn2nc(C)c3ccccc3c2=O)c(C)c1`, for which the viability is 112%.

Regarding `CC(C)OC(=O)c1sc2nc3c(cc2c1N)C(=O)CCC3`, the viability is 70.8%.

Consider `O=C(c1ccco1)N1CCN(C(=O)C2c3ccccc3Oc3ccccc32)CC1`, for which the viability was 99.4%.

Regarding `CCOC(=O)c1cnc(-n2nc(C)cc2C)nc1-n1nc(C)cc1C`, the viability was 108%.

`O=C(c1cccc(S(=O)(=O)N2CCOCC2)c1)N1CCOCC1`: the viability was 94.3%.

With `CCCOc1ccc(CN(CCO)CCO)cc1C(=O)OC`, the viability was 94.7%.

On to `CC(C)=C(NC(=O)c1ccco1)C(=O)NCCc1nc2ccccc2[nH]1`, for which the viability is 122%.

As to `COc1cc(-c2nc(S(=O)(=O)c3ccc(Cl)cc3)c(N(C)C)o2)cc(OC)c1OC`, the viability was 75.4%.

On to `CCCCNc1nc2c(c(=O)[nH]c(=O)n2C)n1CCOc1ccccc1`, for which the viability was 114%.

As for `COc1ccc(S(=O)(=O)N2CCOCC2)cc1C(=O)Nc1nc2ccccc2s1`, the viability is 87.8%.

In the case of `Cc1cc(C)c2cc(CN(Cc3cccs3)Cc3nnnn3CC3CCCO3)c(=O)[nH]c2c1` (stereo not given), the viability is 83.1%.

Take `CS(=O)(=O)N1CCN(C(=O)c2cc3ccccc3oc2=O)CC1`: the viability is 82.4%.

For the compound `N#Cc1c(NC(=O)CSc2nc3ccccc3c(=O)n2Cc2ccco2)sc2c1CCCC2`, the viability is 72.2%.

`CSc1nsc(SC)c1NC(=O)OC1CCCCC1`: the viability was 106%.

For the compound `CCCC(=O)Nc1cc(OCC)c(NC(=O)NC2CCCCC2)cc1OCC`, the viability is 128%.

On to `c1ccc(-c2nnc(SCc3nc4ccccc4[nH]3)o2)cc1`, for which the viability was 70.7%.

On to `CCOC(=O)CCc1c(C)c2ccc(OCc3nn[nH]n3)c(C)c2oc1=O`, for which the viability is 91.2%.

`CCOc1cccc(-c2nn3c(-c4ccccn4)nnc3s2)c1`: the viability is 116%.

In the case of `O=C(Cn1c(-c2ccc(Cl)cc2)noc1=O)N1CCN(c2ccccc2F)CC1`, the viability is 88.1%.

On to `CCCc1[nH]nc2c1C(C1CC=CCC1)C(C#N)=C(N)O2` (stereo not given), for which the viability was 96.8%.

In the case of `CC(=O)N(CN1C(=O)C2CC=CCC2C1=O)c1cccc(Cl)c1` (stereo not given), the viability is 102%.

On to `CN1CCN(CC(=O)C23CC4CC(CC(C4)C2)C3)CC1`, for which the viability was 122%.

For the compound `Cc1ccc2[nH]c(=O)c(COC(=O)c3ccccn3)cc2c1`, the viability is 100%.

On to `COc1ccc(S(=O)(=O)N2CCC(C(=O)N3CCOCC3)CC2)cc1OC`, for which the viability is 101%.

Take `Cn1c2c(c(=O)n(C)c1=O)CN(Cc1ccco1)CN2`: the viability was 83.8%.

As for `CCOC(=O)[C@H]1CCC[C@@H](NS(=O)(=O)c2ccc(NC(C)=O)cc2)C1`, the viability was 73.8%.

Regarding `COc1ccccc1-n1nnnc1S(=O)(=O)Cc1ccc(Cl)cc1`, the viability is 95.1%.

On to `COC(=O)c1cn(-c2ccccc2)nc1-c1cccnc1`, for which the viability was 119%.

With `CCn1cc(NC(=O)Nc2ccc(OC)c(OC)c2)c(C(N)=O)n1`, the viability was 90.8%.

Regarding `Cc1ccccc1NC(=O)c1cnn(-c2ccccc2)c1NC(=O)c1ccco1`, the viability was 117%.

For the compound `Cc1ccc(S(=O)(=O)NCC(=O)OCC(=O)N2CCc3ccccc32)cc1`, the viability is 75.8%.

Take `CSCC[C@H](NC(=O)NCCc1ccc(F)cc1)C(=O)O`: the viability was 79.6%.

With `Cc1ccc(C(=O)CS(C)(=O)=O)cc1`, the viability is 90.6%.

On to `CCOC(=O)c1ccccc1NC(=O)CC1Nc2ccccc2NC1=O` (stereo not given), for which the viability is 47.2%.

Take `COC(=O)C1(S(=O)(=O)C2(C(=O)OC)CCCC2)CCCC1`: the viability was 105%.

Turning to `COc1ccc(N2CC(C)Cn3c2nc2c3c(=O)n(Cc3ccccc3F)c(=O)n2C)c(OC)c1` (stereo not given), the viability was 89.5%.

With `CCc1nnc(NC(=O)CSc2nnc(COc3ccc(C#N)cc3)n2-c2ccccc2)s1`, the viability is 86%.

On to `CCc1ccccc1NC(=O)CSc1nnc([C@@H](NC(=O)OC(C)(C)C)C(C)CC)o1` (stereo not given in full), for which the viability was 89.6%.

For `c1cnc(NC2C3CC4CC(C3)CC2C4)nc1` (stereo not given), the viability was 98.3%.

Consider `CC(=O)Nc1cccc2c1[n+]([O-])c(C)c(C)[n+]2[O-]`, for which the viability is 115%.

Take `CCOC(=O)C1CCCN(C(=O)c2cncc(Br)c2)C1` (stereo not given): the viability was 89.5%.

As to `O=S(=O)(O)c1nc2ccccc2n1Cc1ccc(Cl)cc1Cl`, the viability is 98.8%.

For `CCOC(=O)Cc1csc(NC(=O)C(C)(C)C)n1`, the viability is 89.5%.

Consider `Cc1cc(C)n2nc(C(=O)Oc3ccc4c(c3)OCO4)nc2n1`, for which the viability was 86.1%.

On to `C=CCC(NCCCO)c1cccc(OC)c1OC` (stereo not given), for which the viability is 107%.

For the compound `COc1ccc(C2C(C#N)=C(N)Oc3n[nH]c(C)c32)cc1CN1CCN(c2ccc(F)cc2)CC1` (stereo not given), the viability was 67%.

On to `O=C(Nc1ccccc1N1CCN(C(=O)c2ccccc2)CC1)c1ccc2c(c1)OCO2`, for which the viability is 68%.

Regarding `O=C(c1cccc(C(=O)N2CCc3ccccc32)n1)N1CCc2ccccc21`, the viability is 101%.

As to `CC1(C)CC(=O)C(C2=NC(C)(C)Cc3ccccc32)=C(O)C1`, the viability is 99.5%.

Regarding `CCOC(=O)c1ccc(N2C(=O)CC(N3CC(C)OC(C)C3)C2=O)cc1` (stereo not given), the viability is 82.9%.

In the case of `Cc1ccn2cc(C(=O)NC3CCN(Cc4ccccc4)CC3)nc2c1`, the viability is 81%.

In the case of `CCOc1ccc2nc(NCCNS(=O)(=O)c3ccccc3)c(C#N)cc2c1`, the viability is 73.4%.

For the compound `Cc1ccc(S(=O)(=O)NCc2nc3ccccc3c(=O)n2N)cc1`, the viability is 87.3%.

Regarding `CCCCn1c(SCC(=O)N2CCC(C(=O)OCC)CC2)nc2cc(S(N)(=O)=O)ccc21`, the viability was 89.6%.

As for `O=S(=O)(NCCNS(=O)(=O)c1ccccc1)c1ccccc1`, the viability was 87.2%.

As for `Cc1ccc2c(c1)c1ncn(CCC3=CCCCC3)c(=O)c1n2C`, the viability is 85.3%.

As to `CCN(CC)P(=O)(/C(Cl)=C\Nc1c(C)n(C)n(-c2ccccc2)c1=O)N(CC)CC`, the viability is 104%.

In the case of `CCCC(C)n1[nH]c(=O)c2c(C)cc(C)nc21` (stereo not given), the viability is 87%.

On to `O=C(c1cccs1)N1CCN(C(=O)N2CCOCC2)CC1`, for which the viability was 119%.

Turning to `COc1cc(OC)cc(C(=O)NCCSCc2ccco2)c1`, the viability is 80.3%.

Take `CCC(=O)Nc1ccccc1C(=O)N1CCN(Cc2ccccc2)CC1`: the viability was 90.1%.

For `Cc1ccc(C(C)C)c(OCc2nnc(SCC(=O)Nc3nccs3)n2C)c1`, the viability was 92.6%.

In the case of `C=CCN1C(=O)C(O)(CC(=O)c2ccc(Cl)cc2)c2ccccc21` (stereo not given), the viability is 86.7%.

In the case of `CC(=O)Nc1ccc(S(=O)(=O)Nc2cccc(NC(=O)C(C)(C)C)c2)cc1`, the viability was 84.7%.

`COc1ccc(C(=O)N2CCC(C(=O)Nc3cccc(C)c3)CC2)cc1OC`: the viability was 106%.

Take `CCN(CC)C(=O)CSc1nnc(-c2cccc(OC)c2)o1`: the viability was 88.1%.

With `O=C(c1cccs1)N(C(=O)c1cccs1)c1ccccn1`, the viability was 75%.

With `C#CCN1CC(C)/C(=N/O)CC1C` (stereo not given), the viability is 108%.

Turning to `CCn1nc(NC(=O)c2ccco2)c2cc3ccc(C)cc3nc21`, the viability was 79.8%.

For `O=C1NC(c2cc3c(cc2Cl)OCO3)Oc2ccccc21` (stereo not given), the viability was 110%.

`Cc1cc(C)c(NC(=O)CS(=O)CC(=O)Nc2cccnc2)c(C)c1` (stereo not given): the viability is 79.8%.

Turning to `c1nc(COc2nsnc2N2CCOCC2)cs1`, the viability was 90.4%.

`Cc1nc2nc(COc3ccccc3)[nH]n2c(=O)c1Cc1ccccc1`: the viability is 85.2%.

As for `O=C(Nc1cccc(C(=O)N2CCCC2)c1)c1ccccc1`, the viability is 91.4%.

For `COc1ccc(N2CCN(CCNC(=O)c3nnc(Cc4c(F)cccc4Cl)o3)CC2)cc1`, the viability is 75%.

For the compound `COc1ccccc1N1CCN(C(=O)c2ccc(S(=O)(=O)N3CCCCC3)cc2)CC1`, the viability is 123%.

As to `O=C(NCCCNCc1ccccc1)c1ccc(/C=N/O)nc1`, the viability was 117%.

As to `CCc1nc2oc3ccccc3c(=O)c2c(=O)n1Cc1ccc(OC)cc1`, the viability was 84.3%.

For `CN1CCN(S(=O)(=O)c2ccc(NC(=O)c3ccco3)cc2)CC1`, the viability was 85.4%.

Regarding `O=C(c1ccco1)N(Cc1nc2ccccc2c(=O)[nH]1)C1CCCC1`, the viability was 87.8%.

Consider `CCS(=O)(=O)n1nc(-c2ccc(OC)cc2)nc1SC`, for which the viability was 101%.

For the compound `COc1ccc(Br)cc1/C=N/n1c(C)nnc1C`, the viability was 96.9%.

Take `OC(COc1ccccc1)Cn1cc(Br)cn1` (stereo not given): the viability is 74.7%.

In the case of `Cc1ccc2cc(C#N)c(SCC(=O)NCC3CCCO3)nc2c1C` (stereo not given), the viability was 82.7%.

In the case of `O=C(CSc1nnnn1C1CCCC1)Nc1ccc2c(c1)OCCO2`, the viability is 42.5% (active).

As for `Cc1nc2nc(CSc3nc4ccccc4s3)cc(=O)n2[nH]1`, the viability was 94.5%.

Regarding `CCS(=O)(=O)NCCc1ccc(OC)c(OC)c1`, the viability was 85.1%.

For `CCOc1cc(/C=N/O)cc(Br)c1OC`, the viability was 90.1%.

For the compound `Cn1nnnc1SCC(=O)N1CCN(Cc2ccccc2)CC1`, the viability is 103%.

With `CSCCC(Nc1nc2ccccc2s1)C(=O)O` (stereo not given), the viability was 81.1%.

Turning to `COc1ccc(CCNC(=O)CSc2nc(C)nc3c2oc2ccccc23)cc1OC`, the viability is 131%.

As for `COCCCNC(=O)COc1cc(C)c(Cl)c(C)c1`, the viability was 104%.

`O=C(CSc1nc(-c2ccco2)cc(C(F)(F)F)n1)N1CCc2ccccc2C1`: the viability was 113%.

For the compound `C=CCn1c(CSc2nc3ccccc3s2)nnc1SCC(=O)NCc1ccco1`, the viability was 125%.

As to `O=C(COC(=O)c1ccc2c(c1)OCCO2)NCc1ccccc1`, the viability is 91.5%.

On to `O=C(CSc1nnnn1-c1ccc2c(c1)CCC2)Nc1ccc2c(c1)OCCO2`, for which the viability was 86.1%.

In the case of `CCCC(NS(=O)(=O)c1ccc(OC)cc1)C(=O)O` (stereo not given), the viability is 97.5%.

Consider `CCN(CC)C(=O)CSc1nnc(-c2cnccn2)n1-c1ccc(C)cc1`, for which the viability was 112%.

With `O=C(NCc1cccnc1)c1cn(-c2ccccc2)nc1-c1cccs1`, the viability is 74.3%.
